The campaign covered roughly 1,300 compounds. About 420 (32%) were called active. About 32% were inconclusive and are not listed. This is one part of the list. A number with no mark means an inactive call. Calls come from the whole dose curve; as a rule, active = well fitted inhibition curve with a large enough effect; inconclusive = small, poorly fitted or top-dose-only effect; inactive = no such curve, though single readings can be large or run the other way.
These compounds were tested against C-terminal-binding protein 1 (Homo sapiens) (UniProt Q13363) (assay: qHTS for Inhibitors of the Phosphatase Activity of Eya2: Carboxyl-terminal binding protein (CtBP) Counterscreen for Cherry-picked Compounds). Conditions: purified protein-protein binding, AlphaScreen, 3 h; series mostly up to 46.1 µM; activity change, negative = inhibition: at the top concentration.
Source text: The Eya protein family is an essential co-activator of the Six1 transcription factor. Six1 is a developmental gene that is abnormally re-expressed in a large percentage of breast cancers. This over-expression plays a causal role in the initiation and metastatic development of breast cancers. The Eya family of protein is also found to contain a unique HAD phosphatase domain with protein tyrosine phosphatase activity which can potentially play a role in Six1-mediated breast tumorigenesis. Recently, Eya2 is found to dephosphorylate the histone variant H2AX and direct cells towards DNA repair instead of apoptosis in the event of DNA damage.
A 1536 well format, fluorescence based qHTS assay was developed and used to target the phosphatase activity of Eya2 (AID 488837). In addition, a CtBP counterscreen was developed using the AlphaScreen technology to evaluate compound selectivity to target […]. The data herein reports the activity of the cherry-picked compounds against the CtBP AlphaScreen. Compounds that are active or have > 100 fold selectivity vs. the Eya2 activity were excluded for further characterization. Inactivity is the desired outcome for the CtBP counterscreen.
NIH Chemical Genomics Center [NCGC]
NIH Molecular Libraries Probe Centers Network [MLPCN]
Assay Submitter (PI): Rui Zhao, University of Colorado Denver
Four microliters of reagent (25 nM GST-E1A, 25 nM CtBP-6x HIS) was dispensed in a 1536 well Greiner plates. Twenty-three nanoliter of test compounds (final concentration of 2.5 nM - 46 uM) and positive control E1A peptide inhibitor (final concentration of 0.14 nM - 4.6 uM) were added to the plates using the Kalypsys pintool equipped with a 1536 pin head. The plates was then incubated at room temperature for 2 hours followed by addition of 1 uL Alpha bead donor / acceptor mix (20 ug/mL final concentration). The assay plates were incubated for additional 1 hour at room temperature and protected from light. The AlphaScreen signal was obtained using the PerkinElmer EnVision plate reader using the 680 nm excitation and 520 - 620 nm emission filters. The data was normalized to the E1A peptide inhibitor for maximum inhibition and DMSO treated wells as negative control.
% is set by controls: 0 for no effect and ±100 for the full control effect; potency is the fitted concentration of half-maximal effect.
Note: nearly all actives have a fitted effect of over 65% in size.

| Compound | activity change, negative = inhibition [%] | Potency |
| --- | --- | --- |
| O=C(NC(=S)Nc1ccccc1N1CCCCC1)c1ccco1 | -23 |  |
| Cc1cccc(C#Cc2ccccc2)n1 | 29 |  |
| Cc1onc(-c2ccccc2Cl)c1C(=O)N(Cc1ccc(N(C)C)cc1)C(C)C | -12.2 |  |
| O=C(CSc1nnc2c(n1)[nH]c1ccccc12)Nc1cccc(S(=O)(=O)N2CCOCC2)c1 | -21 |  |
| COc1ccc(OC)c(Nc2nc(-c3sc(N)nc3C)cs2)c1 |  | 8.49 µM (active) |
| CCOc1ccc(Nc2nc(N)nc(CN(C)C3CCCCC3)n2)cc1 | -16.8 |  |
| CC(C)n1ncc2c(C(=O)N3CCN(Cc4ccc(Br)s4)CC3)cc(C3CC3)nc21 | -21.5 |  |
| Cc1cc(NC(=O)c2cccc(N3C(=O)CCC3=O)c2)no1 | 5.6 |  |
| CCC(C)Nc1nc(-c2ccccn2)nc2ccccc12 (configuration not stated) |  | 9.53 µM (active) |
| COc1ccc(N2CCN(Cc3cc4c(cc3Br)OCCO4)CC2)cc1 |  | 12 µM (active) |
| N#C/C(=C/c1ccc(OC(=O)c2ccc(Br)s2)cc1)c1nc2ccccc2[nH]1 | 4.6 |  |
| CC(=O)Nc1ccc(S(=O)(=O)NC2=C(N3CCN(Cc4ccccc4)CC3)C(=O)c3ccccc3C2=O)cc1 |  | 16.9 µM (active) |
| Cn1c(=O)c2c(ncn2CC(=O)Nc2cccc(S(=O)(=O)Nc3ccccc3F)c2)n(C)c1=O |  | 8.49 µM (active) |
| CCS(=O)(=O)N1CCC(C(=O)Oc2ccc(Cl)cc2)CC1 | -17 |  |
| CSc1nc(NCCOCCO)c2sc3nc(-c4ccco4)c4c(c3c2n1)CCC4 |  | 5.36 µM (active) |
| Cc1nc2ncccn2c1-c1csc(Nc2ccccc2)n1 |  | 2.39 µM (active) |
| Cn1c(=O)n(CCO)c(=O)c2c1nc(Br)n2Cc1ccccc1 | 7.05 |  |
| CC(C)CCNC(=O)c1onc(CSc2ccncc2)c1C(=O)NCCC(C)C | 10.2 |  |
| O=C(COC(=O)c1cc(=O)[nH]c2ccccc12)Nc1cccc(S(=O)(=O)N2CCOCC2)c1 | -20.2 |  |
| O=C(Oc1cncc(Cl)c1)c1sccc1Cl | -9.79 |  |
| OC(COc1ccc2cc(Br)ccc2c1)Cn1ccnc1 (configuration not stated) | -3.87 |  |
| CC(=O)Nc1ccc(S(=O)(=O)Nc2ccc(N3CCCCC3)cc2)cc1 |  | 8.49 µM (active) |
| COc1ccc2c(c1)c1nnc(SC(C)C)nc1n2C |  | 4.78 µM (active) |
| CN1CCN(C(c2ccccn2)c2cc(Cl)c3cccnc3c2O)CC1 (configuration not stated) |  | 1.51 µM (active) |

| Compound | activity change, negative = inhibition [%] | Potency |
| --- | --- | --- |
| S=C(Nc1ccc2c(c1)OCCO2)Nc1ccc2c(c1)OCO2 | -13.5 |  |
| CCN(Cc1cccc(S(=O)(=O)O)c1)c1ccc(C(=C2C=CC(=[N+](CC)Cc3cccc(S(=O)(=O)O)c3)C=C2)c2ccccc2S(=O)(=O)[O-])cc1 |  | 12 µM (active) |
| CCc1nnc(NS(=O)(=O)c2ccc(NCc3cc(Cl)cc(Cl)c3O)cc2)s1 |  | 4.26 µM (active) |
| CC(C)(C)NC(=O)c1cccc(NC(=O)c2ccc(NC(=O)c3ccco3)cc2)c1 | -15.5 |  |
| CCc1c(C)nc(Nc2nc(C)c3ccc(OC)cc3n2)[nH]c1=O |  | 3.38 µM (active) |
| Oc1c(C(c2cccs2)N2CCN(c3ccccc3)CC2)sc2ncnn12 (configuration not stated) |  | 19 µM (active) |
| CCOc1ccc(NC(=O)COc2cccc3cccnc23)cc1S(=O)(=O)N1CCCC1 |  | 16.9 µM (active) |
| CN(C1=C(N2CCCCC2)C(=O)c2ccccc2C1=O)c1ccccc1 |  | 1.9 µM (active) |
| CCOC(=O)c1ncccc1NC(=O)CC(=O)Nc1cccnc1C(=O)OCC |  | 2.39 µM (active) |
| Cc1ccc(NC(=O)CSc2cccc3cccnc23)c(C)c1 |  | 9.53 µM (active) |
| O=C(O)c1cc(-c2ccc(/C=C3\NC(=O)N(c4ccc(Cl)cc4)C3=O)o2)ccc1Cl |  | 8.49 µM (active) |
| Cc1ccc2c(/C=C/c3ccc(N(C)C)cc3)c(C)cnc2c1 |  | 10.7 µM (active) |
| O=C1CCCC2=C1C(c1ccco1)Nc1ccc3ccccc3c12 (configuration not stated) | -13.1 |  |
| CCOC(=O)N1CCN(S(=O)(=O)c2ccc(C(=O)NNc3nc4ccc(Cl)cc4s3)cc2)CC1 | -11.8 |  |
| Cc1n[nH]c(=S)n(NC(=O)CC(=O)Nn2c(=S)[nH]nc(C)c2=O)c1=O |  | 1.2 µM (active) |
| Cc1ccc2cc(NC(=O)CC(CC(=O)O)c3ccccc3)ccc2n1 (configuration not stated) |  | 15.1 µM (active) |
| O=C(O)c1ccc2nc(-c3ccco3)c(-c3ccco3)nc2c1 |  | 7.57 µM (active) |
| CC(=O)Oc1ccc(C(=O)OCC(=O)c2c(N)n(C)c(=O)n(C)c2=O)cc1OC(C)=O |  | 6.01 µM (active) |
| Cc1nc(COC(=O)c2c(C)nn(-c3ccccc3)c2C)cs1 | 5.54 |  |
| COc1ccc(C(=O)OCC(=O)Nc2ccc(N3CCOCC3)cc2)cc1 | 7.02 |  |
| Oc1ccc(Cl)cc1CNc1cccc2cccnc12 |  | 5.36 µM (active) |
| COc1cc(C(=O)Nc2cccc(NC(=O)c3cccs3)c2)cc(OC)c1OC | -26.5 |  |
| COc1ccc(S(=O)(=O)c2c(O)c3ccc(C(=O)Nc4cccc(F)c4)cc3[nH]c2=O)cc1 |  | 0.536 µM (active) |
